PubChem BioAssay AID488896 (Broad Institute, 2010)
About 3,100 (0.97%) of roughly 320,000 compounds were called active.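 Rule for the calls: active = mean replicate inhibition of at least 70% and a set share of replicates each scoring 70 or more; inconclusive = meets just one of the two criteria; inactive = fails both criteria.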 Shown is part of a subset that was picked to be rich in actives.

Biological target: Scavenger receptor class B member 1 (Mus musculus) (UniProt Q61009)
Test: mouse SR-BI DiI-HDL uptake blockers – ldlA[mSR-BI] cells, fluorescence, single point, primary screen (AID 488896);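 note: 0% = median of neutral control wells and 100% = median of positive control wells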
Conditions: ldlA[mSR-BI] CHO cells, 3 h, at 12.5 µM, hits give high values

Chain of Scavenger receptor class B member 1 (Mus musculus) (Q61009 whole entry, looked up): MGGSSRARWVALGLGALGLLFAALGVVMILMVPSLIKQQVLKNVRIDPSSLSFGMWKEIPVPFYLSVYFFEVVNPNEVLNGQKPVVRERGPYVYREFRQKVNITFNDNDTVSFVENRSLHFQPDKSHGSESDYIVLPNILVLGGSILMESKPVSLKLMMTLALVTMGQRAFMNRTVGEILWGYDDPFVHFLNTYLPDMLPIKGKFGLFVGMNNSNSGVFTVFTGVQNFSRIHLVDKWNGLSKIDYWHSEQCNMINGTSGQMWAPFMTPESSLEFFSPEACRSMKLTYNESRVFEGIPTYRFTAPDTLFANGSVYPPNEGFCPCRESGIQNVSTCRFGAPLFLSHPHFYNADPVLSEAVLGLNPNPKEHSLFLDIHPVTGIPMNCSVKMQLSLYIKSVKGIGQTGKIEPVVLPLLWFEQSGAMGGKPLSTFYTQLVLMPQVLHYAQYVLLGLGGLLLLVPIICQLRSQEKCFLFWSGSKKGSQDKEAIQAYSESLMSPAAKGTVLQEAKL

inhibition, inactive:
CSCCC(NC(=O)COc1ccccc1)C(=O)N1CCN(c2cccc(C(F)(F)F)c2)CC1 (stereo unspecified) 13.3%, C=CCNC(=O)/C(=C\c1cccc([N+](=O)[O-])c1)NC(=O)c1ccccc1 -15%, CC(C)CN(C(=O)COC(=O)c1ccc(Cl)c(N)c1)c1c(N)n(Cc2ccccc2)c(=O)[nH]c1=O 21.7%, COc1cc(/C=N/NC(=O)c2ccoc2C)ccc1OCCN1CCCCC1 3.01%, Cc1cc(C)cc(OCC(=O)NC(C)c2ccccc2)c1 (stereo unspecified) -23.6%, CCCCC(=O)Nc1ccc(C(=O)Nc2cc(C(F)(F)F)ccc2Cl)cc1 67.9%, CCCc1cc(=O)[nH]c(SCC(=O)c2cc(C)n(CCC)c2C)n1 10.7%, O=C(Nc1ccc(C(=O)O)cc1)/C(=C/c1ccc([N+](=O)[O-])cc1)NC(=O)c1ccccc1 -3.79%, CCCN(CC(=O)Nc1ccccc1C)C(=O)c1ccc(OCC(=O)N2CCOCC2)c(OCC)c1 13.8%, COc1ccc(Cl)cc1NC(=O)c1oc(C)nc1C 10.4%, CC1(C)Cc2cccc(OCC(N)=O)c2O1 10.8%, NNc1cccc(C=Cc2ccccc2)cc1=O 16.6%, CC(=O)N1CCc2ccc(N)cc21 12.2%, CCC(=O)c1ccc(OC(=O)/C=C/c2cc(OC)c(OC)c(OC)c2)cc1 48.6%, COc1ccc(/C=N/NC(=O)c2cc(-c3cccc(C)c3)nc3ccccc23)cc1O 66.3%, Cc1cc(C(=O)NNC(=O)c2ccccc2O)c(C)o1 13.4%, CC1CCCN(C(=O)Cn2c(=O)oc3cc(S(=O)(=O)N4CCCCC4C)ccc32)C1 (stereo unspecified) -29.3%, O=C1/C(=C\c2ccc([N+](=O)[O-])cc2)CS(=O)(=O)C/C1=C/c1ccc([N+](=O)[O-])cc1 17.7%, CC1CN(Cc2ccco2)C(=S)N(c2ccccc2)C1=O (stereo unspecified) -33.1%, COc1ccc(-c2cc(C(=O)Nc3ccccc3O)c3ccccc3n2)cc1 41.1%, CN(C)c1ccc(CSc2ccccc2)cc1 -8.91%, COc1ccc(-c2sc3ccc(OC)cc3c2C#Cc2ccccn2)cc1 56.6%, O=c1ccn([C@@H]2O[C@H](CNS(=O)(=O)c3cc4ccccc4s3)[C@@H](O)[C@H]2O)c(=O)[nH]1 -11%, O=C(Oc1ccccc1Cl)c1ccc(N2CCOCC2)c([N+](=O)[O-])c1 1.4%, CCNCCC(=O)N1c2ccccc2Sc2ccc(NC(=O)OCC)cc21 -8.72%, CC[C@]12c3[nH]c4cc(CCC(=O)N(C)C)ccc4c3CCN1C(=O)[C@@H](CC(=O)NCC13CC4CC(CC(C4)C1)C3)C[C@@H]2C(=O)N1CCN(C(=O)C2CC2)CC1 1.08%, O=C(NCC1CCCCC1)NCC1CCCCC1 -12.9%, O=C1c2ccccc2C(=O)N1CCCCCCN1C(=O)c2ccccc2C1=O 7.39%, O=C(NCC1(N2CCCCC2)CCCCC1)c1cccc(S(=O)(=O)Nc2ccccc2Cl)c1 -8.99%, O=C(O)c1ccccc1-c1ccccc1C(=O)Nc1nccs1 -17.5%, NC(=O)C1(Nc2ccc(-c3ccccc3)cc2)CCCC1 1.01%, Cc1ccc(N=C2SCCCN2C(=O)c2cccc(N3C(=O)CCC3=O)c2)cc1Cl 32.4%, COc1ccccc1NC(=O)N(O)C1(C#N)CCCCC1 2.4%, Cc1cccc(NC(=O)c2sc3nc(N4CCOCC4)c4c(c3c2N)CCCC4)c1 68%, COc1ccc(NC(=O)CCC(=O)Nc2cc(OC)c(NC(=O)c3ccco3)cc2OC)c(OC)c1 58.1%, OCCN1CCN(c2nnc(-c3ccccc3)c3ccccc23)CC1 3.57%, O=C1/C(=C\c2ccc(O)cc2)CCC1CNc1ccc(Cl)cc1 (stereo unspecified) 18.3%, COc1ccc(OC)c(Cc2cnc3nc(N)nc(N)c3c2C)c1 25.9%, Cc1nc(NC(=O)CN(C)S(=O)(=O)c2ccc(Cl)cc2)sc1C 2.99%, O=C(NN=Cc1ccccc1)c1ccccc1 -4.39%, CSCCC(NC(=O)COc1ccccc1)C(=O)OCc1ccc(Cl)cc1 (stereo unspecified) -22.7%, O=C(CCC(=O)N1CCN(S(=O)(=O)c2ccc(Cl)cc2)CC1)NCc1cccc(C(F)(F)F)c1 -6.5%, Cc1cc(C)c(C=NNc2nc3c([nH]2)c(=O)n(C)c(=O)n3C)c(C)c1 -12.4%, CCCCCC(=O)NC(=S)NNC(=O)c1ccc([N+](=O)[O-])cc1 11.5%, COc1ccc(C(=O)Nc2cccc(/C=C(/CCC(=O)O)c3nc4ccccc4s3)c2)cc1 36.4%, O=C1NCC(c2ccccc2)(c2ccccc2)C(=O)N1 -22.9%, O=C(N/N=C/c1ccc(OC(=O)c2ccccc2Cl)cc1)c1ccc(O)cc1 44.4%, CN(C(=O)c1ccc(NC(=O)Cc2cccc(NC(=O)C3CCN(C(=O)c4ccccc4)CC3)c2)cc1)C1CC1 15%, C#CCOCCOCCOCCNc1nc(N2CCN(C(=O)Cn3cc(CCO)nn3)CC2)nc(N2CCN(C(=O)Cn3cc(CCCN=C(N)N)nn3)CC2)n1 -17.5%, Cc1ccccc1N1CCN(C(=O)c2cccnc2)CC1 -2.45%, O=C(Nc1c[nH]c(=O)[nH]c1=O)OCc1ccccc1 -8.08%, CCC1([N+](=O)[O-])COC(c2ccc(C)cc2)OC1 (stereo unspecified) -12.8%, C[n+]1cccc(C(=O)O)c1 -14.9%, CC(Nc1ccc([N+](=O)[O-])cc1[N+](=O)[O-])c1ccccc1 (stereo unspecified) 21.4%, CC(=O)Oc1ccc(OC(C)=O)c2c1C1C=CC2CC1 -21.7%, CC12CCCCC1=CC(=O)CC2 (stereo unspecified) -0.111%, NC(=O)C1(N2CCCC2)CCN(Cc2ccccc2)CC1 -9.32%, CC(C)CN(C(=O)COC(=O)c1ccc2ccccc2c1)c1c(N)n(Cc2ccccc2)c(=O)[nH]c1=O 27.1%, COc1ccc(C(=O)Nc2ccc3nc(N4CCCCC4)cc(C)c3c2)cc1OC 44.3%, CCC(C)C(=O)Nc1ccccc1N1CCN(c2ccc(F)cc2)CC1 (stereo unspecified) 36.3%, N#CC(Cc1cc2ccccc2n1S(=O)(=O)c1ccccc1)OCc1ccccc1 (stereo unspecified) 4.98%, O=C(CSc1nnc(-c2c[nH]c3ccccc23)n1-c1ccc(F)cc1)NCc1ccco1 20.6%, CC(C)(C)OC(=O)N(Cc1ccccc1)Cc1ccc(OCc2cccc(NC(=O)c3ccccc3)c2)cc1 30.4%, COc1ccc(-c2c(C)cc3oc(=O)cc(-c4ccccc4)c3c2C)cc1OC 66.6%, COc1ccc(C)cc1Nc1nc(C)nc2c1oc1ccccc12 -8.2%, CC1=C(C)CC(C(=O)NNC(=O)c2ccccc2O)C(C(=O)O)C1 (stereo unspecified) 13.9%, Cc1[nH]n(-c2ccccc2)c(=O)c1/C=N/NC(=O)c1ccoc1C 69.6%, C=CC(=O)Nc1ccc(Nc2ccnc(Nc3ccc(N4CCN(C)CC4)cc3)n2)cc1 5.16%, Cc1ccc(C)c(OCC(=O)N2CCN(C(=O)c3ccco3)CC2)c1 -10.6%, COc1ccc(NC(=O)C2=NNC(=O)CC2)cc1S(=O)(=O)N1CCCCC1 12.9%, Cc1ccc(S(=O)(=O)N2CCN(C(=O)c3cc(S(=O)(=O)N4CCOCC4)ccc3F)CC2)cc1 -4.26%

inhibition, active:
COc1ccc2sc(-c3ccc(N(C)C)cc3)c(C#CCO)c2c1 99.4%, O=C(N/N=C/c1sc(N2CCCCC2)nc1-c1cccs1)c1cccnc1 76.7%, CCOc1ccc(NC(=O)CN2CCN(CC(=O)Nc3ccc(OC)cc3)CC2)cc1 77.8%, COc1ccc(CCNc2nc(-c3cccc(NC(C)=O)c3)cs2)cc1OC 75.5%, COC(=O)C1=CN(c2ccc(F)c(F)c2)C=C(C(=O)OC)C1c1ccc([N+](=O)[O-])cc1 71.8%, Cc1ccc(-n2c(SCC(=O)Nc3ncc(Cl)cc3Cl)nc3ccccc32)cc1 78.1%, Nc1nonc1-n1nnc(C(=O)N/N=C/c2cc(Br)ccc2O)c1CSC1=NCCS1 104%, CN(C(=O)COc1ccccc1)c1nnc(-c2ccncc2)s1 70.2%, Cc1cc(N2CCCC2)ccc1NC(=O)COc1ccc(Cl)cc1 75.9%, O=[N+]([O-])c1cc(S(=O)(=O)Nc2cccc(Cl)c2)ccc1N=Nc1c(O)[nH]c2ccccc12 101%, CCOc1ccc(NC(=O)c2ccc(NC(=O)CN3C(=O)C(=O)N(CC(C)C)C3=O)cc2)cc1 75.7%, COc1ccc2nc(Nc3nc(-c4ccncc4)cs3)sc2c1 80.2%, COc1cc(CNC2CCCC2)c(Br)cc1OCc1ccccc1 79.2%, COc1cccc(/C=C2\SC(=N)N(c3ccc(F)cc3)C2=O)c1 80.3%, CN(C)c1ccc(C(=S)N2CCN(C(=S)Nc3ccc(Cl)cc3)CC2)cc1 95%, COc1ccc(-c2nn(-c3ccccc3)cc2C(=O)Nc2nccs2)cc1OC 74.4%, CN(CCc1ccccc1)C(=O)c1cccc(NC(=O)Cc2cccc(NC(=O)C3CCCN(C(=O)CCc4ccccc4)C3)c2)c1 (stereo unspecified) 78.5%, CCOc1ccc2c(c1)C(c1ccc(C)cc1)=NNC(c1ccc(C)cc1)=N2 85.5%, COc1ccc(-n2c(SCC(=O)NCc3ccco3)nnc2-c2c[nH]c3ccccc23)cc1 71.4%, O=C(Nc1cccc(S(=O)(=O)Nc2ccc(Cl)cc2)c1)c1ccc2c(c1)OCCO2 70.2%
